Assay results: the supplement of paper PMC7366291
Structures can show the parent of a compound that is named as a salt. ± gives the standard deviation.

What follows are molecules tested on Danio rerio Tg(wt1b:EGFP) embryo, pronephros (assay: glomerular separation, fold change vs DMSO control; higher = glomeruli further apart (abnormal)). Settings: 25 µM; exposure: 24-48 hpf.
In short: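 Using a Fiji macro, distances and angles were calculated from 16 reference points set by hand on maximum projections of pronephroi imaged dorsally (470 nm, 10 z-slices) in agarose-filled 96-well plates. The dechorionated Tg(wt1b:EGFP) zebrafish embryos had received 25 μM compound in 0.5% DMSO in HEPES-buffered E3 with 0.003% PTU from 24 to 48 hpf at 28.5°C. Values more than 2 SD from a feature's mean were excluded. Each feature appears as a fold change over the mean of DMSO-treated embryos from the same day.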

Row | Structure (SMILES) | glomerular separation
1 | CC(C)(C)NC[C@H](O)COc1cccc2c1CCCC2=O [(-) -Levobunolol hydrochloride] | 0.705 ± 0.17
2 | C#C[C@]1(O)CC[C@H]2[C@@H]3CCC4=CC(=O)CC[C@@H]4[C@H]3CC[C@@]21C [Norethindrone] | 0.967 ± 0.35
3 | C[N+]1(CCCCC[N+]2(C)CCCC2)CCCC1 [Pentolinium bitartrate] | 1.28 ± 0.5
4 | CO[C@@H]1[C@@H](OC(N)=O)[C@@H](O)[C@H](Oc2ccc3c(O)c(NC(=O)c4ccc(O)c(CC=C(C)C)c4)c(=O)oc3c2C)OC1(C)C [Novobiocin sodium salt] | 0.71 ± 0.24
5 | C[C@@H](O[C@H]1OCCN(Cc2n[nH]c(=O)[nH]2)[C@H]1c1ccc(F)cc1)c1cc(C(F)(F)F)cc(C(F)(F)F)c1 [Aprepitant] | 0.995 ± 0.34
6 | O=C(OCC(O)CO)c1ccccc1Nc1ccnc2cc(Cl)ccc12 (stereo not given) [Glafenine hydrochloride] | 1.05 ± 0.26
7 | CC(C)NC[C@H](O)COc1ccc(CC(N)=O)cc1 [(S)-(-)-Atenolol] | 0.84 ± 0.24
8 | NS(=O)(=O)c1cc(C(=O)O)c(NCc2ccco2)cc1Cl [Furosemide] | 0.867 ± 0.13
9 | N=C(N)NCc1cccc(I)c1 [Iobenguane sulfate] | 0.901 ± 0.19
10 | O=C(c1ccccc1)c1ccc2n1CCC2C(=O)O (stereo not given) [Ketorolac tromethamine] | 1 ± 0.43
11 | Cc1ncc([N+](=O)[O-])n1CC(C)O (stereo not given) [Secnidazole] | 0.775 ± 0.29
12 | CC1(C)S[C@@H]2[C@H](NC(=O)Cc3ccccc3)C(=O)N2[C@H]1C(=O)O [Benzylpenicillin sodium] | 0.915 ± 0.33
13 | CC(C)(C)NC(=O)[C@H]1CC[C@H]2[C@@H]3CC[C@H]4NC(=O)C=C[C@]4(C)[C@H]3CC[C@]12C [Finasteride] | 0.797 ± 0.34
14 | CN(C)CCCN1c2ccccc2Sc2ccc(Cl)cc21 [Chlorpromazine hydrochloride] | 0.83 ± 0.37
15 | CO[C@H]1/C=C/O[C@@]2(C)Oc3c(C)c(O)c4c(c3C2=O)C2=NC3(CCN(CC(C)C)CC3)NC2=C(NC(=O)/C(C)=C\C=C\[C@H](C)[C@H](O)[C@@H](C)[C@@H](O)[C@@H](C)[C@H](OC(C)=O)[C@@H]1C)C4=O [Rifabutin] | 1.4 ± 0.24
16 | Clc1ccc(Nc2nnc(Cc3ccncc3)c3ccccc23)cc1 [Vatalanib] | 1.37 ± 0.99
17 | COc1ccccc1OCC(O)CN1CCN(CC(=O)Nc2c(C)cccc2C)CC1 (stereo not given) [Ranolazine] | 0.739 ± 0.33
18 | NCCNCCNCCNCCN [Tetraethylenepentamine pentahydrochloride] | 0.956 ± 0.33
19 | CCN(CC)C(C)CN1c2ccccc2Sc2ccccc21 (stereo not given) [Ethopropazine hydrochloride] | 0.571 ± 0.084
20 | CC(c1cc2ccccc2s1)N(O)C(N)=O (stereo not given) [Zileuton] | 1.25 ± 0.57

Row | Structure (SMILES) | glomerular separation
21 | CCN(CC)C(=O)C1(c2ccccc2)CC1CN (stereo not given) [Milnacipran hydrochloride] | 0.724 ± 0.23
22 | CCN(CC)CCNC(=O)c1cc(S(C)(=O)=O)ccc1OC [Tiapride hydrochloride] | 1.1 ± 0.29
23 | COc1c2occc2c(OC)c2c(=O)cc(C)oc12 [Khellin] | 0.835 ± 0.39
24 | CCCNCC(O)COc1ccccc1C(=O)CCc1ccccc1 (stereo not given) [Propafenone hydrochloride] | 1.06 ± 0.39
25 | C[C@H](O)C(=O)Nc1c(I)c(C(=O)NC(CO)CO)c(I)c(C(=O)NC(CO)CO)c1I [Iopamidol] | 0.92 ± 0.3
26 | Nc1nc(N)nc(-c2cc(Cl)ccc2Cl)n1 [Irsogladine maleate] | 1.11 ± 0.39
27 | CC(C)Oc1ccc2c(=O)c(-c3ccccc3)coc2c1 [Ipriflavone] | 0.901 ± 0.33
28 | CN1CCCN(C(c2ccccc2)c2ccc(Cl)cc2)CC1 (stereo not given) [Homochlorcyclizine dihydrochloride] | 1.08 ± 0.45
29 | Clc1ccc(CCC(Cn2ccnc2)Sc2c(Cl)cccc2Cl)cc1 (stereo not given) [Butoconazole nitrate] | 2.43 ± 1.2
30 | CCC(=O)OCC(=O)[C@@]1(OC(=O)CC)[C@H](C)C[C@H]2[C@H]3[C@H]([C@@H](O)C[C@@]21C)[C@@]1(C)C=CC(=O)C=C1C[C@H]3Cl [Alclometasone dipropionate] | 1.33 ± 0.61
31 | CCCN[C@H]1CCc2nc(N)sc2C1 [Pramipexole dihydrochloride] | 0.857 ± 0.44
32 | C#C[C@]1(OC(C)=O)CC[C@H]2[C@@H]3CCC4=C[C@@H](OC(C)=O)CC[C@@H]4[C@H]3CC[C@@]21C [Ethynodiol diacetate] | 1.12 ± 0.65
33 | NC(=O)N1c2ccccc2C=Cc2ccccc21 [Carbamazepine] | 0.842 ± 0.19
34 | CC(C)(C)NC[C@H](O)COc1nsnc1N1CCOCC1 [Timolol maleate salt] | 0.812 ± 0.37
35 | CC(C)C(=O)OCC(=O)[C@@]12O[C@H](C3CCCCC3)O[C@@H]1C[C@H]1[C@@H]3CCC4=CC(=O)C=C[C@]4(C)[C@H]3[C@@H](O)C[C@@]12C [Ciclesonide] | 1.7 ± 0.91
36 | C#C[C@]1(O)CC[C@H]2[C@@H]3[C@H](C)CC4=C(CCC(=O)C4)[C@H]3CC[C@@]21C [Tibolone] | 0.915 ± 0.4
37 | CCCCC1(COC(=O)CCC(=O)O)C(=O)N(c2ccccc2)N(c2ccccc2)C1=O [Suxibuzone] | 1.48 ± 0.71
38 | CC(=O)CCCCn1c(=O)c2c(ncn2C)n(C)c1=O [Pentoxifylline] | 0.678 ± 0.2
39 | CCOC(=O)C1=C(C)NC(C)=C(C(=O)OCC)C1c1ccccc1/C=C/C(=O)OC(C)(C)C [Lacidipine] | 6.82 ± 2.2
40 | C=CCN1CCCC1CNC(=O)c1cc2nn[nH]c2cc1OC (stereo not given) [Alizapride hydrochloride] | 1.18 ± 0.37
